# In PubChem BioAssay AID588726 (The Scripps Research Institute Molecular Screening Center, 2011):
# The whole screen tested about 360,000 compounds, of which about 8,200 (2.3%) were called active. The sample holds actives, similar compounds and a random draw of the others, so the mix is not that of the screen. Rule as the data show it: active = inhibition above about 27%; inactive = the rest.
# Molecular target: Fructose-bisphosphate aldolase (Mycobacterium tuberculosis (strain ATCC 25618 / H37Rv)) (UniProt P9WQA3)
# Sequence (P9WQA3 whole entry, looked up): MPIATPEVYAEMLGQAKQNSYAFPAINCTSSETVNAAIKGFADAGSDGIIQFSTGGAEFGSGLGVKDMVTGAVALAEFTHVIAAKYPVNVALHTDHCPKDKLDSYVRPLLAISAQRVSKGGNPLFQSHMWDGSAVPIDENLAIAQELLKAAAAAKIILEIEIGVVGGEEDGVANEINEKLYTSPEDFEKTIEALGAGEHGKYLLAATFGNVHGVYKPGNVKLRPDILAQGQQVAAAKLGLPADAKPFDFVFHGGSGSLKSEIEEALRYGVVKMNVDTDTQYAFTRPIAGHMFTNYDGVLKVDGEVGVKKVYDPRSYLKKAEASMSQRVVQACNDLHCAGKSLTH
# Experiment: Mtb FBA enzyme inhibitors, primary screen, biochemical, fluorescence, strain H37Rv (AID 588726);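 also: 0% = vehicle and 100% = reference inhibitor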
# Settings: purified M. tuberculosis FBA, fluorescence read-out, at 1 µM, hits give high values
row,Structure (SMILES),inhibition
1,Cc1ccccc1NC(=O)c1ccc(COc2ccc3c(C)cc(=O)oc3c2)cc1,11.9% (inactive)
2,Cc1ccc(Cc2c(-c3ccccc3)nc3ccc(Cl)cn23)cc1,-2.09% (inactive)
3,CCSc1ccccc1C(=O)NCc1ccc(OC)cc1,-3.44% (inactive)
4,COc1ccc(NC(=O)CN(C)C(=O)c2cc(C)oc2C)cc1,0.68% (inactive)
5,CCOC(=O)c1oc2c(CN3CCN(C)CC3)c(O)ccc2c(=O)c1-c1ccc(Br)cc1,-0.95% (inactive)
6,COC(=O)c1ccc2nc(-c3cccc(Br)c3)c(Cc3ccc(OC)cc3C)n2c1,2.37% (inactive)
7,CC(=O)N1CCOc2ccc(S(=O)(=O)N3CCC(C(=O)Nc4ccccc4F)CC3)cc21,3.64% (inactive)
8,Nc1c(N(CCO)C(=O)C2CCCCC2)c(=O)[nH]c(=O)n1Cc1ccccc1,5.19% (inactive)
9,Cc1ccc(Cn2c(C)nc3c(c2=O)c2nc4ccccc4nc2n3Cc2ccco2)cc1,47.6% (active)
10,COC(=O)c1ccccc1NC(=O)CSc1ccccn1,1.02% (inactive)
11,O=C1CC2(CCCCC2)Oc2ccc(OCC(=O)N3CCOCC3)cc21,49.5% (active)
12,Cc1ccccc1/[N+]([O-])=C/c1ccncc1,0.03% (inactive)
13,N#CCc1ccc(NC(=O)c2ccccc2C(=O)Nc2ccc(CC#N)cc2)cc1,1.02% (inactive)
14,CN(C)C(=O)c1coc2nc3ccccc3nc12,131% (active)
15,Cc1csc(NC(=O)C2CCN(S(=O)(=O)c3ccccc3)CC2)n1,-1.66% (inactive)
16,C[N+]1(CCNC(=O)/C=N/O)CCCCC1,4.51% (inactive)
17,Cc1cc(C(=O)OCC(=O)c2c(N)n(C)c(=O)n(C)c2=O)c(C)o1,0.07% (inactive)
18,CC(=O)N1CCN(C(=O)c2cc(-c3ccc(C)o3)nc3ccccc23)CC1,131% (active)
19,COc1ccc(S(=O)(=O)N2CCOC2CNC(=O)C(=O)NCc2ccc(F)cc2)cc1 (stereo not given),-0.16% (inactive)
20,CCOC(=O)C1CCN(Cc2c(C(=O)N3CCOCC3)nc3c(C)cccn23)CC1,8.49% (inactive)

row,Structure (SMILES),inhibition
1,Cc1nc2ccccc2n1CC(O)c1ccccc1 (stereo not given),-0.66% (inactive)
2,Cc1nc(=O)c(-c2ccccc2)c(C)n1-c1ccc(Br)cc1,2.14% (inactive)
3,Cc1cc(C)c2c(n1)sc1c(=O)n(-c3ccccc3)c(=O)[nH]c12,38.8% (active)
4,CCCCCCc1cc2cc(-c3nnc(-c4ccccc4)o3)c(=O)oc2cc1O,4.92% (inactive)
5,CC1(C)CC(=O)c2c(n(S(=O)(=O)c3ccccc3)c3ccc(NS(=O)(=O)c4ccccc4)cc23)C1,-1.63% (inactive)
6,O=C(CNC(=O)OCc1ccccc1)Oc1cc2oc(=O)cc(-c3ccccc3)c2cc1Cl,36.7% (active)
7,CCCS(=O)(=O)Nc1ccc(-c2cn3c(n2)SCC3)cc1,0.71% (inactive)
8,COc1ccc(-c2nn(-c3ccccc3)cc2CN2CCCO2)c(F)c1,-2.2% (inactive)
9,O=C(NCc1ccc(F)cc1)c1cc(C2CCCCN2C(=O)C2CCCCC2)on1 (stereo not given),-0.56% (inactive)
10,O=C(c1ccc(Cl)cc1)n1cnc2ccccc21,5.13% (inactive)
11,CCc1ccc(Oc2coc3cc(OC(=O)c4cc5ccccc5oc4=O)ccc3c2=O)cc1,13.1% (inactive)
12,N#Cc1ccccc1S(=O)(=O)N1CCN(Cc2c(O)ccc3ccccc23)CC1,2.66% (inactive)
13,O=C(NCCc1ccccc1)c1ccc2c(c1)N(Cc1ccccc1)CCS2,43.6% (active)
14,CCOc1ccc(S(=O)(=O)NCCSc2ccccc2)cc1,1.75% (inactive)
15,Nc1scc(-c2ccncc2)c1Cl,-1.39% (inactive)
16,CN(C)S(=O)(=O)c1ccc(N/C=C(\[N+](=O)[O-])S(=O)(=O)c2ccccc2)cc1,57.2% (active)
17,O=S1(=O)CC/C(=N\Nc2ccc(F)cc2)c2ccsc21,0.47% (inactive)
18,CCOC(=O)[C@H]1[C@H]2COc3cc(OC)ccc3[C@@H]2N2C(=O)CN(Cc3ccc(Cl)cc3)C(=O)[C@@]12C,-3.3% (inactive)
19,CCOC(=O)c1cc2cc(-c3c(C(=O)OCC)oc4cc(O)cc(O)c4c3=O)ccc2o1,0.2% (inactive)
20,CC(=O)N1N=C(c2ccncc2)OC1(Cc1ccccc1)Cc1ccccc1,46.8% (active)

row,Structure (SMILES),inhibition
1,N#Cc1ccccc1NC(=O)c1cccc(COc2ccc(Cl)cc2Cl)c1,-1.7% (inactive)
2,O=C(CN(C(=O)c1csnn1)c1cccc(Cl)c1)NC1CCCC1,2.14% (inactive)
3,CCOC(=O)CNc1nc2ccccc2n2c(C)nnc12,-1.1% (inactive)
4,COC(=O)c1cc(CNC(=O)CC(C)c2ccccc2)ccc1OC (stereo not given),-0.38% (inactive)
5,Cc1ccc(C2=NN(C)c3nc4ccccc4n3C2)cc1,13.4% (inactive)
6,CN(C)/C=N/c1cc(=O)n(C)c(=O)n1CC1CC1,-0.52% (inactive)
7,O=C(Cc1cccs1)N(CC1CCCO1)C1(C(=O)NC2CCCCC2)CCCCC1 (stereo not given),-1.48% (inactive)
8,CCN1CCN(C(=O)Cn2nc(C)n3c(cc4c(OC)cccc43)c2=O)CC1,195% (active)
9,C[C@]1(C(=O)NCCc2c[nH]c3ccccc23)C=C[C@@H](Cc2ccccc2)N1C(=O)c1ccccc1,-0.23% (inactive)
10,COc1ccccc1CNC(=O)COC(=O)CNS(=O)(=O)c1ccc(NC(C)=O)cc1,-1.17% (inactive)
11,Cc1ccc(SCC(=O)NNC(=O)c2ccc(S(C)(=O)=O)cc2)cc1,0.63% (inactive)
12,Fc1ccc(-c2nnc(CSc3nnc(-c4ccc5c(c4)OCO5)o3)o2)cc1,-2.07% (inactive)
13,CCN(C(=O)C1CCCN(c2nc(-c3ccc(OC)cc3)no2)C1)c1ccc(OC)cc1 (stereo not given),-2.44% (inactive)
14,O=C1CCc2cc(S(=O)(=O)Nc3ccc(C(F)(F)F)cc3)cc3c2N1CC3,6.49% (inactive)
15,O=C(N/N=C\c1ccc(-c2ccc(Cl)c(Cl)c2)o1)C(=O)N1CCCC1,1.03% (inactive)
16,O=C(Nc1nnc(C2=COCCO2)o1)c1ccc([N+](=O)[O-])s1,-5.53% (inactive)
17,CCOc1ccc2c(=O)c(-c3ccc4c(c3)OCCCO4)c(C)oc2c1,-0.24% (inactive)
18,COc1ccc(CCNC(=O)Cn2c(=O)n(CC3CCCO3)c(=O)c3ccccc32)cc1OC (stereo not given),4.02% (inactive)
19,COc1ccc(C(=O)Nc2ccc(C(=O)NCC3CCCO3)cc2)c(OC)c1OC (stereo not given),-1.55% (inactive)
20,O=C(Nc1ccc(N2CCN(C(=O)c3ccccc3)CC2)c(Cl)c1)c1cccnc1,-4.3% (inactive)
